Experimental data reported in ChEMBL document CHEMBL3988442, “University of Dundee, Small-Polar-MMV Screening Library” (2021).
For some assays here: Results with a measured potency or affinity are listed apart.

What was measured:
Set-up in all cases: scale not given: direction of the effect not stated beside the values
[1] = biological target: Protein translocase subunit SecA (Escherichia coli (strain K12)) (UniProt P10408); test: Assay to Identify E. coli SecA ATPase Inhibitors; assay type: functional; conditions: 30 µM
[2] = biological target: T1, Ubiquitin-activating enzyme e1, putative (Leishmania donovani (strain BPK282A1)) (UniProt E9BSI1); test: Leishmania donovani Ubiquitin Activating Enzyme (LdE1); assay type: functional; conditions: 30 µM
T1 sequence (whole entry): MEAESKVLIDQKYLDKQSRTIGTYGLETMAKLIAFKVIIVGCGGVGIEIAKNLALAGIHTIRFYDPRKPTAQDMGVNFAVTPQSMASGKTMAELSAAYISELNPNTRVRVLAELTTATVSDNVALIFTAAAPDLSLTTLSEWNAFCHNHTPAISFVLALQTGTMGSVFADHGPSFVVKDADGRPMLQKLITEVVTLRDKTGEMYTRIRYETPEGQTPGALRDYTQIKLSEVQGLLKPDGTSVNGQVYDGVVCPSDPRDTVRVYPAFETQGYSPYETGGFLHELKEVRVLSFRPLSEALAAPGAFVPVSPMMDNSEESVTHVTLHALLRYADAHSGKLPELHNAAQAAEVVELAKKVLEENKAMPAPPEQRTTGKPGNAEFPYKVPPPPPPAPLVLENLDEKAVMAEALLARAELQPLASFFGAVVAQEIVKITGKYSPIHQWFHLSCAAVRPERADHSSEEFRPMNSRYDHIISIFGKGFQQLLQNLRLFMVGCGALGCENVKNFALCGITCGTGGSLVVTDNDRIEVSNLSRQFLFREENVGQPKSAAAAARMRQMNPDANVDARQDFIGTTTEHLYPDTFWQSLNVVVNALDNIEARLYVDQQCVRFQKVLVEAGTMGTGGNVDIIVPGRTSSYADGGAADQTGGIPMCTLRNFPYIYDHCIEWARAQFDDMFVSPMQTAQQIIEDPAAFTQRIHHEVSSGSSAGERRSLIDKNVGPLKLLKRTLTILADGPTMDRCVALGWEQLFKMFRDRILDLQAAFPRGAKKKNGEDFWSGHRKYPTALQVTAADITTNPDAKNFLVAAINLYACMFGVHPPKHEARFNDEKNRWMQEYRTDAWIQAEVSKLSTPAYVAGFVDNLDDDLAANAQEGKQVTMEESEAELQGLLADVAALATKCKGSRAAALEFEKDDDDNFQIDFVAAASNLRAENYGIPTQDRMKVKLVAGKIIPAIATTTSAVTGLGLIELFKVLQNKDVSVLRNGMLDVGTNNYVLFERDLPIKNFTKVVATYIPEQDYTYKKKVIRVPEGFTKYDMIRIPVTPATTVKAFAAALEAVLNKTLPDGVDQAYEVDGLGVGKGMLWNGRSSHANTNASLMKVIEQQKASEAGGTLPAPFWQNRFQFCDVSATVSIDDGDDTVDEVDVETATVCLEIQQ

[3] = biological target: AMP-activated protein kinase, AMPK (Homo sapiens) (UniProt P54646+O43741+P54619+Q9UGJ0+Q9Y478+Q13131+Q9UGI9); test: AMP-dependent Kinase enzyme assay. An in vitro enzyme assay that detects ADP turnover that is directly proportional to AMPK activity. This uses naive AMPK that is activated during the assay with MK-8722; assay type: functional; conditions: 30 µM
[4] = biological target: Sialic acid-binding Ig-like lectin 9 (Homo sapiens) (UniProt Q9Y336); test: Hs-Siglec9 ALPHAscreen SOP 20170721; conditions: 10 µM
Trypanosoma cruzi = test: Trypanosoma cruzi phosphomannomutase and mannose-1-phosphate guanylyltransferase assay; assay type: functional; conditions: 10 µM
[5] = biological target: T2, Arginase-2, mitochondrial (Homo sapiens) (UniProt P78540); test: in vitro enzyme assay to detect the production of urea directly proportional to the activity of Arginase II; assay type: functional; conditions: 33.3 µM; note: in the data most compounds retested in dose-response had high values
T2 sequence (whole entry): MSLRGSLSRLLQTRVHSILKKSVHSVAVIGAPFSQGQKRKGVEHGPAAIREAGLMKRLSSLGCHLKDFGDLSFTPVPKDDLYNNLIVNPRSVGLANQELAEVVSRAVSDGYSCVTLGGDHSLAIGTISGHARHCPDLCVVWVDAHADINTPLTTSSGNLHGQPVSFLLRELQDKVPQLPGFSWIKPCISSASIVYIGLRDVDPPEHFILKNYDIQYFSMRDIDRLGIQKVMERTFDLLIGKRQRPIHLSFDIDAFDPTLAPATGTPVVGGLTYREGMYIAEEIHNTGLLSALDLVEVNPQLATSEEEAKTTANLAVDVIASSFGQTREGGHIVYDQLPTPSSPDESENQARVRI

[6] = biological target: T3, Proteasome subunit beta (Trypanosoma cruzi) (UniProt O96673); test: Trypanosoma cruzi proteasome chymotrypsin-like activity (TcProtChymo) assay.; note: in the data most compounds retested in dose-response had high values; assay type: functional; conditions: 9.37 µM
T3 sequence (whole entry): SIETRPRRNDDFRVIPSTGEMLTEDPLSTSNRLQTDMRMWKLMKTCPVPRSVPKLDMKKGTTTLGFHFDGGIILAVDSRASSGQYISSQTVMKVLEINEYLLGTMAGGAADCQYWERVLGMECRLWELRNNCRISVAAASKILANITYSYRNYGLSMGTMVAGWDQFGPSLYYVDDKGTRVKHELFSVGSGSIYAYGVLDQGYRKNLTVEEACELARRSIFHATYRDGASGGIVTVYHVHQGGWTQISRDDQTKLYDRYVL

Homo sapiens = species: Homo sapiens; test: To identify inhibition of the IFN signalling (Jak-Stat) pathway via expression of an eGFP reporter gene under the control of an IFN-stimulated response element (ISRE) containing MxA promoter.; assay type: functional; conditions: 30 µM
[7] = biological target: T4, Tyrosyl-tRNA synthetase, putative (Trypanosoma cruzi (strain CL Brener)) (UniProt Q4DSP6); test: Trypanosoma cruzi tyrosyl tRNA synthetase (TcYRS) _High Tyrosine SOP; assay type: functional; conditions: 30 µM; note: in the data most compounds retested in dose-response had high values
T4 sequence (whole entry): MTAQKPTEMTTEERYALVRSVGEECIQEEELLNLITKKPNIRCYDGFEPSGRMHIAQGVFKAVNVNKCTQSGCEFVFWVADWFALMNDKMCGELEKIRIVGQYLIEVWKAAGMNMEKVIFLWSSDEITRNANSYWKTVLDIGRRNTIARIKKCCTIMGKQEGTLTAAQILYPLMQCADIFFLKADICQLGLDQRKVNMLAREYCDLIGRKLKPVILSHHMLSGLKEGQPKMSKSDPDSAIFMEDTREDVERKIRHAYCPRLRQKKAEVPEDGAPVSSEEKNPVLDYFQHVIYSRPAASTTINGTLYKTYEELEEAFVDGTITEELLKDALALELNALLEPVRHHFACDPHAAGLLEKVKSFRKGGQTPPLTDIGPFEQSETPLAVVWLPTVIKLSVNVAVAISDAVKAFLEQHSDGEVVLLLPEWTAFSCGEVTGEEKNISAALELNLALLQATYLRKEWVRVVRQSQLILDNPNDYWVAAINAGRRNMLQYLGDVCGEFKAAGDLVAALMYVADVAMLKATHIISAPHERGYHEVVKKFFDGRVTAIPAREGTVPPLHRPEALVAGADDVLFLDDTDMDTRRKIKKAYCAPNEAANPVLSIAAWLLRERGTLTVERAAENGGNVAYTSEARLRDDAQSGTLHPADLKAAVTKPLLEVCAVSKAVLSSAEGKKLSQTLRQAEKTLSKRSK

[8] = biological target: T4, Tyrosyl-tRNA synthetase, putative (Trypanosoma cruzi (strain CL Brener)); test: Trypanosoma cruzi tyrosyl tRNA synthetase (TcYRS) SOP; assay type: functional; conditions: 30 µM
[9] = biological target: Chromo domain-containing protein 1 (Saccharomyces cerevisiae (strain ATCC 204508 / S288c) (Baker's yeast)) (UniProt P32657); test: ScCHD-1 Enzyme Inhibition Assay; assay type: functional; conditions: 30 µM; note: in the data most compounds retested in dose-response had high values
Sequence of Chromo domain-containing protein 1 (Saccharomyces cerevisiae (strain ATCC 204508 / S288c) (Baker's yeast)) (P32657 whole entry, the tested form may be a part): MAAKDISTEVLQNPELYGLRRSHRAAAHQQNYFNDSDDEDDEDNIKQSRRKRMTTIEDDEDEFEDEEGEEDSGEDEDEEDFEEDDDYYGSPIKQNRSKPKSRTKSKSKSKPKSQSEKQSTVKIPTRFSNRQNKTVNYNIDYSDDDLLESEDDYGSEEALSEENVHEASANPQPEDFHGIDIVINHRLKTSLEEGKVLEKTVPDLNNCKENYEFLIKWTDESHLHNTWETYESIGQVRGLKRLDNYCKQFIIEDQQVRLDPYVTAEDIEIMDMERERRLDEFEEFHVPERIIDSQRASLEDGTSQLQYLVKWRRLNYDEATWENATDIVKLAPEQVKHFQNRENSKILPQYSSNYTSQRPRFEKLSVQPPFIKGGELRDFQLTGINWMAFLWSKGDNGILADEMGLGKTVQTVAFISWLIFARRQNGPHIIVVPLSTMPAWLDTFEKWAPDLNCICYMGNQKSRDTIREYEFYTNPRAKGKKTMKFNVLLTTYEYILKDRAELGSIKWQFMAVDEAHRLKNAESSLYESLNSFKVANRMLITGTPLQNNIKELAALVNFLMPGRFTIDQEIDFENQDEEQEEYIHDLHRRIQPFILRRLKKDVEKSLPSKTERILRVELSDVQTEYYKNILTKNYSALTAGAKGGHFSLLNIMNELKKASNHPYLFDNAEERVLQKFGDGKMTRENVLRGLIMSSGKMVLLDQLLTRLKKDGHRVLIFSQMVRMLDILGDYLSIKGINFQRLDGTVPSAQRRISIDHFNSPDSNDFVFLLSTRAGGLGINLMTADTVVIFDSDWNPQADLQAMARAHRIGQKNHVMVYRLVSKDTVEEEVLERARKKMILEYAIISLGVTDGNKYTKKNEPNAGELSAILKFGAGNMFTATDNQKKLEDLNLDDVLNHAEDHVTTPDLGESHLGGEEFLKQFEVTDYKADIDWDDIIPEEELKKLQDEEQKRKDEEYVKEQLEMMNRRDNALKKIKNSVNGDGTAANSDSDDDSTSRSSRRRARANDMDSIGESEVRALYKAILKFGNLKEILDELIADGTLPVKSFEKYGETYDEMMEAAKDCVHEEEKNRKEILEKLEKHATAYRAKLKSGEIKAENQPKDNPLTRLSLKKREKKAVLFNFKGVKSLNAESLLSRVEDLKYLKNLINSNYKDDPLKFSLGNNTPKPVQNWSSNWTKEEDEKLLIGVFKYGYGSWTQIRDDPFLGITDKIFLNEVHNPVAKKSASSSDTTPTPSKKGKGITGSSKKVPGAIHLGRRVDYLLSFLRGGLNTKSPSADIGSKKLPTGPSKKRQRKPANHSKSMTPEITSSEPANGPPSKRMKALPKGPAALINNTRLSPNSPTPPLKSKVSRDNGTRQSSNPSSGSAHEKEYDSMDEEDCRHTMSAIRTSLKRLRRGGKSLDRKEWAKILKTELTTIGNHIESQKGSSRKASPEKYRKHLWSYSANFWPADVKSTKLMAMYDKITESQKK

Sequence of Protein translocase subunit SecA (Escherichia coli (strain K12)) (P10408 whole entry): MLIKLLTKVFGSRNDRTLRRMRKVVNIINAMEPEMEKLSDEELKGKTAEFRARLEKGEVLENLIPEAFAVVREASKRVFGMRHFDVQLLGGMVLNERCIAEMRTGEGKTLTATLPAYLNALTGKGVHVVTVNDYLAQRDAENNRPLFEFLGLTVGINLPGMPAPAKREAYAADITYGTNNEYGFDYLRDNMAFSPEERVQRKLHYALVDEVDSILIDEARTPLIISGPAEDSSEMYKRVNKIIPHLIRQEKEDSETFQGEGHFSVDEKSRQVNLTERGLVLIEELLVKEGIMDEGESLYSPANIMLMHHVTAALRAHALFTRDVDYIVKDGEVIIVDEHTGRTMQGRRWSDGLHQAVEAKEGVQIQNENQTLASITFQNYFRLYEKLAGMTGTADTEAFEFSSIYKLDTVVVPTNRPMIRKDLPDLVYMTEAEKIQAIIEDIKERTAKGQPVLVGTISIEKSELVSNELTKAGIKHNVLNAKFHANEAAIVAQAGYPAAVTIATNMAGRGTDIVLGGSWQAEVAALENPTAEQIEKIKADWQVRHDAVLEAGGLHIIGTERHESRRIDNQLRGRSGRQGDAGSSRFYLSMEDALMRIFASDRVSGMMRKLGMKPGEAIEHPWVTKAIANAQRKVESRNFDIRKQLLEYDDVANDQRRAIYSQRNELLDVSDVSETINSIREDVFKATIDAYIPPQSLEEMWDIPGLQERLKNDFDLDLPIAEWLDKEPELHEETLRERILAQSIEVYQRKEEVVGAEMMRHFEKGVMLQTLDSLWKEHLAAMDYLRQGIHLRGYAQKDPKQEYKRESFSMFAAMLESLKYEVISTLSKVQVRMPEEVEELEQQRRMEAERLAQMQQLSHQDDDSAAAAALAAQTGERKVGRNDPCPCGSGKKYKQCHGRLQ
Sequence of Sialic acid-binding Ig-like lectin 9 (Homo sapiens) (Q9Y336 whole entry): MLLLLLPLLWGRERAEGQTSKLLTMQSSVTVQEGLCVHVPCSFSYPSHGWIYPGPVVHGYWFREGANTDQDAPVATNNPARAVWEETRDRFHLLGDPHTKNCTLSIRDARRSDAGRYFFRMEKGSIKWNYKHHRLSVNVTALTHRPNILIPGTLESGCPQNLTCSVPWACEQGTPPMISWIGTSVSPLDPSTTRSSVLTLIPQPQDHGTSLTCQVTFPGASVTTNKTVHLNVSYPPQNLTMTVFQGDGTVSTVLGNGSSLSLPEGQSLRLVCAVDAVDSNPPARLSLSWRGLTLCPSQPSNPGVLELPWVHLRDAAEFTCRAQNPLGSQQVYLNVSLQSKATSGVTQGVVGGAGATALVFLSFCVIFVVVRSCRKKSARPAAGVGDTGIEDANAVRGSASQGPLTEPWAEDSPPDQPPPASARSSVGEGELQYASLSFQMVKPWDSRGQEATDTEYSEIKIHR

Row | SMILES | Percent Effect [1] | Percent Effect [2] | Percent Effect [3] | Percent Effect [4] | Percent Effect (Trypanosoma cruzi) | Percent Effect [5] | Percent Effect [6] | Percent Effect (Homo sapiens) | Percent Effect [7] | Percent Effect [8] | Percent Effect [9]
1 | CC1=NN(c2ccc(C(=O)N3CCCC(n4ccnc4)C3)cc2)CC1 (configuration not stated) | -5.1% | 10.1% | -5.15% | 0.444% | 9.35% | -1.9% | -1.06% | 15.8% | 10.3% | 16.5% | -6.17%
2 | O=C1NC2(CCN(C(=O)Cc3ccsc3)CC2)CC1c1ccncc1 (configuration not stated) | 2.65% | 10.4% | 2.31% | -7.01% | -7.99% | 16.1% | 11.1% | 5.79% | 6.35% | 14.1% | -9.26%
3 | COc1ccc(C2=CCN(C(=O)CN(C)CC(C)C#N)CC2)cc1 (configuration not stated) | -8.6% | -12.7% | -4.45% | 7.49% | 10.5% | -6.84% | 0.901% | 10.5% | 7.39% | 13.9% | -8.15%
4 | CCc1n[nH]c(C2CN(Cc3nnc(C4CC4)n3C)CCO2)n1 (configuration not stated) | 0.518% | 20.8% | -9.24% | -6.88% | -1.08% | 3.16% | 12.7% | 30.4% | 2.86% | 9.41% | -17.9%
5 | CCC1CCCN(C(=O)Cc2csc(-c3ncccn3)n2)C1 (configuration not stated) | -2.19% | 21.1% | 0.0664% | -8.02% | 5.26% | -1.92% | 24.1% | 25.1% | 5.39% | 17.1% | -12.4%
6 | Cc1ccc(CNC(=O)CN2CCN(CC(O)c3ccco3)CC2)cc1 (configuration not stated) | -2.27% | 20.8% | -4.52% | -0.747% | 0.0986% | -1.94% | 9.4% | 7.63% | 4.23% | 24.4% | -10.3%
7 | Cc1cnn(CC2CCCN2C(=O)c2nccc3ccccc23)c1 (configuration not stated) | -3.25% | 13% | 4.54% | 3.78% | -0.49% | -1.05% | 6.39% | 10.7% | 0% | 11.8% | -15.9%
8 | O=C(c1ccc2c(c1)OCO2)N1CCC[C@]2(C[C@H](OCC3CC3)CO2)C1 | -3.85% | 13.3% | 10.8% | -11.4% | 0.197% | 2.56% | 5.37% | 6.01% | 8.51% | 14.1% | -8.25%
9 | CN(C)C(=O)CN1C[C@@H]2CC[C@H](C1)N(C(=O)CCn1cncn1)C2 | -2.58% | 5.41% | -3.51% | 3.26% | -1.16% | -0.952% | 2.76% | -15.8% | 6.88% | 9.76% | -3.62%
10 | CC(=O)N1CCCC(c2ccc(Nc3nc(C)cc(C)n3)cn2)C1 (configuration not stated) | -3.24% | 5.33% | 9.18% | 0.842% | -1.18% | 3.5% | -2.2% | 4.23% | 3.19% | 14.1% | -7.25%
11 | O=C(c1cccs1)N1CCC(O)(CN2CCc3ccccc3C2)C1 (configuration not stated) | -1.45% | 4.05% | 0.49% | 2.19% | -4.74% | 5.34% | 11.7% | 7.61% | 2.15% | 3.9% | -12.6%
12 | Cc1nc(CN2CCC(N(C)Cc3noc(C(C)C)n3)C2)cs1 (configuration not stated) | 1.43% | -24.7% | -8.83% | 5.3% | -5.68% | -4.54% | 19% | 26% | 4.3% | 2.5% | -4.7%
13 | CCc1noc(C2CCCCN2C(=O)c2ccoc2C)n1 (configuration not stated) | -3.77% | 4% | -0.569% | 3.61% | -7.47% | -4.05% | 13.9% | -6.22% | 1.06% | 5.13% | -6.62%
14 | COc1ccc2nnc(CCCC(=O)NCc3cccn3C)n2n1 | -2.1% | 22.7% | -8.56% | 0.257% | 1.57% | 0.176% | 17.4% | -1.92% | 8.47% | -41% | -12%
15 | O=C(NCCc1c[nH]cn1)c1ccc2c(c1)C(=O)N(C1CC1)C2=O | -0.201% | 1.33% | 5.05% | 2.3% | -8.64% | 0.176% | 11.7% | -8.34% | 6.35% | 7.69% | -4.66%
16 | Oc1ccc(N2CCN(Cc3cc4c(cc3Br)OCCO4)CC2)cc1 | -0.859% | -9.72% | 44.8% | 3.01% | -1.07% | -2.21% | 13.2% | 27.4% | 9.47% | 10.3% | -3.02%
17 | COc1cc(C(=O)NS(=O)(=O)c2cccc(C#N)c2)ccc1C | -1.35% | -10.8% | -1.79% | 1.78% | 7.15% | -0.554% | 2.33% | 10.3% | -5.94% | -1.22% | -2.42%
18 | CCOc1ccc(CNCCCn2ccnc2)cc1Br | -0.283% | 12% | -3.14% | 3.52% | -3.34% | -6.51% | 12.8% | 9.57% | 6.35% | 10.3% | -10.4%
19 | CN(Cc1ccco1)C[C@H]1OC[C@@H]2CCN(Cc3nccs3)C[C@@H]21 | -6.74% | 16% | -3.04% | -3.48% | 5.41% | -45% | 16.1% | 7.21% | 2.08% | 10% | -6.67%
20 | NC(=O)C1CCN(Cn2nc(-c3ccccc3)oc2=O)CC1 | -1.26% | 15.6% | 6.06% | 6.43% | 1.08% | -56.5% | 20.3% | 2.82% | 4.3% | 16.1% | -5.92%
21 | COc1ncccc1NC(=O)NC1CCOc2ccccc21 (configuration not stated) | -1.57% | 16.2% | -3.28% | 8.29% | 5.29% | -4.62% | 8.08% | 23.4% | 6.93% | 25.6% | -3.65%
22 | CCn1cnnc1C1CCN(C(=O)c2ccccc2OC)CC1 | -2.76% | 7.79% | 12.8% | 2.75% | -4.68% | -2.13% | 6.42% | 25.9% | 4.85% | 7.32% | -3.6%
